Test results reported in PubChem BioAssay AID758 (NMMLSC, 2007).
Screen size: about 190,000 compounds; about 110 (0.058%) were called active. Not shown: some 2% with an inconclusive outcome.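 The calls were made as follows: active = fluorescent GTP binding to Rab7 beads changed by at least 20 points from the 100% baseline, either direction, mostly lower; inconclusive = compound itself probably fluorescent, or too few beads counted; inactive = the rest.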 Only a selection was taken, and actives are over-represented in it overall.

System: Rab7 GTPase wild type (dog), Bodipy-FL-GTP binding
Assay: wildtype dog Rab7 nucleotide binding alteration – biochemical, multiplex bead flow cytometry, primary screen (AID 758);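 also: median green fluorescence of bound Bodipy-FL-GTP per Rab7 bead population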
Conditions: GST-Rab7 beads, fluorescent GTP binding, at 10 µM, actives lie on both sides, untreated = 100%, excess cold GTP = 0%

GTP binding activity (percent of control), inactive:
Cc1cc(=O)n2[nH]c(-c3sccc3-n3c(C)ccc3C)cc2n1 91%
CC(=O)c1c(C)[nH]c(C(=O)OCC(=O)NCCC(C)C)c1C 95%
C=CCN(CC=C)S(=O)(=O)c1ccc(C(=O)Nc2sc3c(c2C(N)=O)CCCCC3)cc1 103%
COc1cccc(CN(C)CC(=O)Nc2ccccc2C(=O)Nc2ccccc2)c1 105%
Oc1ccc(-c2nncn2-c2ccccc2)cc1 99%
O=C1CS(=O)CN1c1ccc(Oc2ccccc2)cc1 (stereo not given) 93%
O=C(CCNC(=O)c1ccc([N+](=O)[O-])cc1)Nc1ccccc1N1CCOCC1 96%
O=C(CN1C(=O)c2cccc3cccc1c23)Nc1ccccc1 98%
Cc1ccc(C(=O)N/C(=C\c2cccs2)C(=O)NCCc2ccccn2)cc1C 106%
Cc1ccc(/C=N/NC(=O)Cn2ccc(C(F)(F)F)n2)o1 105%
Cc1c(C(=O)O)nnn1-c1nonc1N 97%
COCCN(CCOC)S(=O)(=O)c1ccc(C(=O)Nc2nc3c(s2)CCc2ccccc2-3)cc1 99%
c1ccc(Cc2cc[n+](Cc3ccccc3)cc2)cc1 106%
Cc1ccc(NC(=O)c2ccc(Oc3ncccn3)cc2)cc1 97%
O=[N+]([O-])c1cc(S(=O)(=O)CCCN2CCOCC2)ccc1F 95%
COC(=O)c1ccc(COC(=O)c2cnccn2)cc1 105%
O=C(CO/N=C/c1ccccc1OC(F)F)NC1CCCC1 103%
O=C(CC1C(=O)NCCN1Cc1ccc(-c2ccccc2)cc1)NCc1ccncc1 (stereo not given) 96%
CCOc1c(CNCc2ccc(C(=O)O)cc2)cccc1OC 103%
C=CCN(Cc1nc(-c2cc(OC)c3c(c2)OCO3)oc1C)C1CCS(=O)(=O)C1 (stereo not given) 92%
CCc1ccc(/C=C2\SC(N3CCOCC3)=NC2=O)cc1 94%
NS(=O)(=O)c1cccc(NC(=O)COC(=O)/C=C/c2ccco2)c1 94%
O=C(COC(=O)c1ccccn1)Nc1cccc2ccccc12 108%
CC(C)(C)C(=O)NCCCNc1ccc([N+](=O)[O-])cc1 94%
C/C(CCc1ccccc1)=N\NC(=O)c1ccc(CN2CCOCC2)cc1 103%
COc1ccc(-c2nc(CN3CCN(c4ncccn4)CC3)c(C)o2)cc1C 95%
O=C(CCC(=O)OCc1ccc(Cl)cc1)Nc1ccccc1 102%
CC1COc2ccccc2N1S(=O)(=O)c1ccccc1 (stereo not given) 95%
COc1ccc(/C=N/S(=O)(=O)c2ccccc2)cc1OC 97%
COc1ccc(-c2nn(-c3ccccc3)cc2/C=C\C(=O)N2CCOCC2)cc1[N+](=O)[O-] 93%
CC1CCN(S(=O)(=O)c2ccc(S(=O)(=O)NCc3cccnc3)cc2)CC1 98%
C=CCn1nc(-c2ccccc2)c2c(C)onc2c1=O 100%
CN1CCN(CCC(=O)N/N=C/C=C2\N(C)c3ccccc3C2(C)C)CC1 98%
COc1cc(NC(=O)COc2ccccc2Cl)ccc1NC(=O)C(C)C 98%
CCOC(=O)C1(Cc2cccc(OC)c2)CCN(C(C)COC)CC1 (stereo not given) 104%
COC(=O)c1ccc(NCC(=O)N2CCCCCC2)cc1 106%
Cn1cnnc1SCC(=O)Nc1ccc(N2CCOCC2)cc1 98%
Cc1nc([N+](=O)[O-])c(NCCCO)n1Cc1ccccc1 96%
CCc1nc2ccccc2c(C(=O)OC2CCCCC2=O)c1C (stereo not given) 99%
CCN(CC)S(=O)(=O)c1ccc(N(C)CCc2ccc(OC)c(OC)c2)nc1 96%
CC1(C)C2CC=C(/C=N/NC(=O)C3CC3)C1C2 (stereo not given) 105%
NC(N)=N/N=C/c1ccc(Cl)c([N+](=O)[O-])c1 103%
Cc1ccc(NC(=S)NC(=O)c2ccc(-c3ccccc3)cc2)c(C)c1 100%
COc1cccc(C(O)Cc2nc3ccccc3n2C)c1OC (stereo not given) 96%
COc1ccc(-c2[nH]ncc2CN(Cc2nccn2C)C(C)C)cc1F 100%
COc1ccc(NS(=O)(=O)c2cc(NC(=O)CC(=O)c3ccc([N+](=O)[O-])cc3)ccc2C)cc1 106%
S=C(NCCc1ccccc1)N1CCn2cccc2C1c1ccncc1 (stereo not given) 91%
CCOc1ccc(/C=N/Nc2nncc(-c3ccccc3)n2)cc1OC 102%
COc1cc(OC)cc(-c2nc(=S)n3ccsc3n2)c1 99%
O=C(CSc1ccc([N+](=O)[O-])cn1)Nc1ccc(N2CCOCC2)cc1 95%
